Source: PubChem
IL-1B inflam inh: inhibitors of inflammasome signaling (IL-1 beta secretion); actives 4.7% (n = 360,000); THP-1 LPS/ATP IL-1B secretion, AlphaLISA, 16 h; hits give low values; activity change, % at 57.5 µM; in the data active means activity change below about -50%; inconclusive means mostly about -30% to -49%; further: on the % scale 0 is the no-effect control and ±100 the full control effect
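Secreted IL-1B measured by AlphaLISA bead assay after 16 h compound exposure of THP-1 cells; compounds (final up to 57.5 uM) added 1 h before LPS (250 ng/mL) and ATP (1.25 mM) stimulation; lower signal means less secretion.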
D3 ag: agonists of human D3 dopamine receptor; P35462; D3R DiscoveRx beta-arrestin cells, luminescence, 90 min; max activation, %; actives 0.58% (n = 410,000); AID 652048; in the data active means max activation above about 30%; further: 0% is about no effect
Target sequence (P35462 whole entry, looked up): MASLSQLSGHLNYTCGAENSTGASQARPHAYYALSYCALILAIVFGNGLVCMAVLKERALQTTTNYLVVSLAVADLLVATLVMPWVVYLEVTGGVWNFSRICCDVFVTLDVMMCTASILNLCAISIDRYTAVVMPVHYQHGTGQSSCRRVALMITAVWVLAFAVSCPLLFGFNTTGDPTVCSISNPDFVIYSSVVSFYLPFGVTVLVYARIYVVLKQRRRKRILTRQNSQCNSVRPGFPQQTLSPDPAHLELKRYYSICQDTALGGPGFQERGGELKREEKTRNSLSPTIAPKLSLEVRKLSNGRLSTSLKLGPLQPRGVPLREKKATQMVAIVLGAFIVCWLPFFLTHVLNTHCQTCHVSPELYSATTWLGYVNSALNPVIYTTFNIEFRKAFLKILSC
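Agonist-mode cell screen: cells plated at 1500/well and incubated overnight at 37 °C, then exposed to library compounds for 90 min at 37 °C. Detection reagent was added for 30–60 min at room temperature, and luminescence was read.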
D3 antag: antagonists of human D3 dopamine receptor; actives 2.5% (n = 360,000); AID 652054; D3R cells, DiscoveRx beta-arrestin luminescence, antagonist mode; hits give low values; max response, negative = inhibition, %; in the data active means max response below about -50%; inconclusive means no clear call, values can overlap the other calls; further: on the % scale 0 is the no-effect control and ±100 the full control effect
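Cells plated overnight at 1500 cells/well, then exposed to library compounds with dopamine controls for 90 minutes at 37 degrees C. DiscoveRx reagent added for 30–60 minutes at room temperature; luminescence read, quantitative HTS format.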
ClpP mod: qHTS Assay for Activators of ClpP | ATP-dependent Clp protease proteolytic subunit (Bacillus subtilis (strain 168)), P80244 | purified B. subtilis ClpP, FRET peptide cleavage, 20 min | Potency, µM (series often up to 57.5 µM), without a hit: top-dose activity change, negative = active | actives 1.9% (n = 340,000) | AID 651965, 2013; active means well fitted falling curve with a large enough effect; inconclusive means small, poorly fitted or top-dose-only effect; inactive means no such curve, though single readings can be large or run the other way; further: potency means the concentration at half of the fitted maximal effect; the source files actives as falling curves though it sought activators and does not explain the sign; nearly all actives have a fitted effect of over 65% in size
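Purified B. subtilis ClpP, 10 microg/mL final in Tris/HCl pH8 with KCl, BSA, glycerol and Tween-20, cleaved an Abz/nitrotyrosine-quenched decapeptide. Fluorescence (ex 320, em 430) was read at 0 and 20 min at room temperature. Delta was normalized to 5.8 microM ADEP and DMSO/no-enzyme controls.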
TDP1 cell noCPT: qHTS for Inhibitors of human tyrosyl-DNA phosphodiesterase 1 (TDP1): qHTS in cells in absence of CPT; DT40 Tdp1-/- hTDP1 cells, no CPT, ATP luminescence, 48 h; Potency, µM (series often up to 46.2 µM), inactives show at the top dose activity change, negative = growth inhibition, most hits filed as inhibitors; actives 15% (n = 420,000); further: potency means the concentration at half of the fitted maximal effect; on the % scale 0 is the no-effect control and ±100 the full control effect; nearly all actives have a fitted effect of over 55% in size
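Compound effects on proliferation are scored in DT40 Tdp1-/-;hTDP1 cells in the absence of CPT. ATP levels (CellTiter-Glo luminescence) are recorded after a ≥48 hr, 37 °C incubation.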
DT40 TDP1 CPT: growth inhibition of DT40 Tdp1-/-;hTDP1 cells with camptothecin (screen for TDP1 inhibitors) | actives 12% (n = 420,000) | AID 686979 | chicken DT40 Tdp1-/-;hTDP1 cells + 20 nM CPT, ATP luminescence, 48 h | Potency, µM (doses to about 46.2 µM), for the others: at the highest dose activity change, negative = growth inhibition, usual class: inhibitors; further: potency means the concentration at half of the fitted maximal effect; on the % scale 0 is the no-effect control and ±100 the full control effect; nearly all actives have a fitted effect of over 55% in size
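Cell growth measured by CellTiter-Glo luminescence after a minimum 48 h, 37 C compound exposure with 20 nM CPT in Tdp1-knockout DT40 cells stably expressing hTDP1, seeded 400/well; qHTS titration format.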
The depositor's hits bear a star; ? = inconclusive; · = not tested or not shown. In the library only some 21% were active in any assay of this set; here they are far more common. Unless noted, the call rests on the fitted dose curve; in most records, active means well fitted inhibition curve with a large enough effect; inconclusive means small, poorly fitted or top-dose-only effect; inactive means flat fitted curve, though single readings scatter.

SMILES | IL-1B inflam inh | D3 ag | D3 antag | ClpP mod | TDP1 cell noCPT | DT40 TDP1 CPT
COc1cccc2cc(C(=O)CC3(O)C(=O)N(Cc4ccccc4)c4ccccc43)c(=O)oc12 (stereo not drawn) | 3.6 | 0.0 | -4.2 | 2.1% | 6.51µM* | 13µM*
Cc1nc(-c2ccc(Cl)cc2)sc1CCNC(=O)c1cccs1 | · | -17.0 | · | 4.8% | ? | ?
CCCCCNC(=O)c1ccc2c(=O)n(CCc3ccccc3)c(=O)[nH]c2c1 | · | 3.9 | · | -1.0% | -13.5% | -12.0%
CC(=O)Nc1ccc(Nc2cc(C)c3ccccc3n2)cc1 | -92.4* | 13.5 | 9.7 | -14.3% | ? | ?
CCOCCN1CCN(c2c3c(nc4cc(-c5ccc(F)cc5)nn24)CCC3)CC1 | -6.8 | 4.2 | 18.3 | -3.1% | 16.4µM* | ?
Cc1cnc(CNc2nc(-c3c(C)noc3C)nc3ccccc23)cn1 | · | · | · | · | 2.4% | 1.5%
Cc1nccc(-c2cccc(NC(=O)c3ccccc3Cl)c2)n1 | -2.8 | -1.6 | 0.0 | -3.5% | -8.2% | -1.4%
C[C@H](N)C(=O)N[C@@H](C)P(=O)(O)O | · | 2.7 | · | · | -9.9% | -1.9%
CCC1OC23CCCCC2C(C#N)(C(=N)O3)C1(C#N)C#N (stereo not drawn) | -5.2 | -4.8 | -28.8 | ? | 13µM* | ?
O=C1CS/C(=N/N=C/c2ccco2)N1Cc1ccc(F)cc1 | 3.5 | -6.1 | -9.4 | -0.9% | -27.4% | -4.1%
Nc1cc(C(=O)OCC(=O)Nc2cccc(S(=O)(=O)N3CCOCC3)c2)ccc1Cl | 9.3 | 2.2 | 1.5 | -27.1% | -13.3% | -10.6%
Cc1cccc(-c2cc(NC(=O)C(C)(C)C)n(-c3ccccc3)n2)c1 | · | -7.4 | · | -2.0% | ? | -29.2%
CC(=O)Nc1nonc1-c1nc2ccccc2n1N(C(C)=O)C(C)=O | -7.9 | 2.2 | 26.1 | 28.2µM* | -12.7% | -14.7%
CCOc1ccc(NC(=O)NCc2c(-n3cccc3)sc3c2CCCC3)cc1 | · | -6.5 | · | -0.9% | -15.2% | -4.4%
COc1ccc(OCC(=O)Nc2cccc(-c3nc4ccccc4[nH]3)c2)cc1 | ? | -14.0 | -8.6 | ? | ? | 14.6µM*
CC(=O)n1c(-c2ccccc2)c(CO)c2ccccc21 | 26.3 | 16.7 | 27.6 | 27.2% | ? | ?
CCCCc1c(C)nc2cc(-c3ccco3)[nH]n2c1=O | -95.9* | 2.7 | 8.6 | -1.6% | ? | -0.5%
O=C(NCc1ccco1)c1ccc2c(c1)N(Cc1ccc(Cl)cc1)CCS2 | -60.2* | -7.5 | -10.0 | · | ? | ?
CCC1Oc2ccc(C)cc2N(CC(=O)N2CCN(c3ccccc3OC)CC2)C1=O (stereo not drawn) | · | 3.7 | · | 2.9% | 16.4µM* | ?
Cc1cccn2c(Nc3ccccc3)c(-c3ccc(N4CCOCC4)cc3)nc12 | · | -8.2 | · | 3.8% | 5.8µM* | ?
O=c1[nH]c2ccccc2c2nc(-c3cccc(S(=O)(=O)N4CCCC4)c3)nn12 | -3.8 | -6.5 | 3.5 | · | 16.4µM* | ?
Cc1cc(C)c(C(=O)/C=C/c2cccs2)c(=O)[nH]1 | -72.6* | -6.2 | -22.6 | -0.4% | ? | ?
O=C(COC(=O)CNC(=O)c1ccc([N+](=O)[O-])o1)Nc1ncc(Cl)cc1Cl | -92.2* | 0.0 | 7.1 | -1.2% | -6.8% | ?
O=C(Nc1ccc(-c2cn3cccnc3n2)cc1)c1ccccc1F | · | 2.5 | · | 4.6% | 16.4µM* | ?
COc1ccccc1CNC(=O)CN(C)S(=O)(=O)c1ccc(Br)s1 | -14.8 | 9.2 | 8.9 | · | -22.1% | -2.9%
